# Source: the supplement of paper PMC10681739
# Target: T1, ETS1 (UniProt P14921)
# T1 sequence: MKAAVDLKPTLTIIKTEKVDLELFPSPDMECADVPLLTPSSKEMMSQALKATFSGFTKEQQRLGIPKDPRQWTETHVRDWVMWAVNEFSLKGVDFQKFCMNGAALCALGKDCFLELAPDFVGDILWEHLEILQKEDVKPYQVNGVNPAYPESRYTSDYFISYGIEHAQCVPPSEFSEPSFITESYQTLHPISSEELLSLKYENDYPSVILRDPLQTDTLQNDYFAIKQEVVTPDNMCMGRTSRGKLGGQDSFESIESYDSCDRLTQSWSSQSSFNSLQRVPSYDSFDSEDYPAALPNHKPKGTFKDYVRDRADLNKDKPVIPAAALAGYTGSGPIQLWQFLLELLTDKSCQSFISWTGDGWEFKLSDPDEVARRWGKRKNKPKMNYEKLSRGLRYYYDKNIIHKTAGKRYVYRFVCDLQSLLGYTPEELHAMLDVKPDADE
# Assay: ETS1 binding intensity (PBM fluorescence) in presence of RUNX1, normalised to ETS1-only experiment (arbitrary fluorescence units); higher = stronger binding
# Settings: ETS1 concentration 1 nM; RUNX1 concentration 25 nM
# Experimental: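 Cooperative genomic-context PBM: 36-bp genomic probes with neighbouring ETS1 and RUNX1 sites, double-stranded on Agilent 4x180k arrays. Full-length recombinant human ETS1 (1 nM) was incubated alone or with RUNX1 (25 nM) and detected with anti-ETS1 antibody plus Alexa488 secondary. Value is the median fluorescence intensity over 4 replicate spots; the ETS1+RUNX1 data were normalised to the ETS1-only data using probes without RUNX1 sites. The 36-bp variable region sits on the array probe with constant linker/primer flanks that are not printed.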
row,Sequence,ETS1 binding intensity
1,TATGACCAGGGGAGGGAAGTGACCACAGCATATCAC,823
2,GGTCCAGGAAGACGTCAAGGGCTTGGTTTTGTAAAC,448
3,TGGCAGCCACATCCTGCCTGTGGCTAGGTCAACCCA,1290
4,TGGCAGGATGCCGTTAAATATGTAACCACATGTCTC,1250
5,CCGGGACAGGAAGAGGCTGGGGACCGCGGCGAAGGT,1550
6,GACAAAACACAGAAAGGAAGTGGTCAACTATTGCAC,4930
7,GAACTTCCGGGACCACGTGACGTAGAACCACAACAA,1100
8,AAGTGAAGAGCTTCCGCCGGGAGACCGCGGCTGCAG,686
9,ACCAGAACAGGAAATGTTAGTGGTTGAGTTAACGGT,5800
10,TCGCATAGCCGGGAAGCGCGGTGGAGGTTGTTGGGG,473
11,TGCTTCCCTTCCGTTCCGACAGCGAAAACCGCTGCC,783
12,GCTCATTTCCTGGCCGCTCCTGGGCTTCGCGGTGAG,716
13,GCATGTTCAAAAGGATGTGGGTGCTTACCTAGTGCC,1230
14,GTCTGCTTAAAAACAGGAAACCACATATCTCCACCC,10700
15,TCTTGAGGGTCAGGATGTGGTGAGGCCAGAGAAGGC,2120
16,TTTCGAGAAAACCGGAAGTGCGTGGTCACGCCCCGC,38100
17,TGAGAAAACAGGAAGCGCCCAGTCACCACAGAAAGC,5290
18,CATCTACTGAGGAAGTGTAAGCCACAATAAGAAGCC,869
19,TTCAGGTGACTTCCGGCCGGACCGCTGAGGACGCGG,9520
20,TCCTAGCCATTTCCTATCCACCCTGTGGCTAATTTG,476

row,Sequence,ETS1 binding intensity
1,GAGCACATTTCCTTTTGCTTCCAGATACCACAGTGA,412
2,TATCAATAAGGAAGTACAATCACCAAACCACAAGCC,2700
3,CCTCAAAACCCGGAAACGCCTTGCGGGGCAGTGTGG,4480
4,ACTTACAAAGGAAGTGACAGAACCACAGAAAAGACC,2660
5,ATTTAGGAGGAAGTTTCCAGTACCACAACCTCACAG,709
6,TTGTGCTTCCTGCTCATGAGATTGCTAGCGGTTACT,707
7,CTCTTCCTGCCTGTCCGTGGCTGGTGTGGTTTGCGT,616
8,GGTTCTCTAGGGAGAGGATGTGGGTTTGTCTCTGGG,6540
9,TGCGCCGGGAGGAAGGGCTCCAAAACCACAGGGCGG,1400
10,GACTATGTGCTTCCGGTCTCCAATACCGCAGGAGGG,13600
11,CCAATGGGCAGGCGGAAACCGCGGGCTCGTGCTCCC,2900
12,TGCAGCTTCCTGTCTGAGGCTTTGTGGTCCTTTCAT,889
13,GACCAATGTAAACAAGGATGTGGGTTCTCCGGCCAC,3290
14,TAGAAAAGGAAGCAGGGTAGGTGTGGTATCTGGGTC,575
15,ATCATCTAGGAGACAGGATGTGGTTAGGGTGTTAAA,59800
16,TACTACTTACCAGCAGGATGTGGTCCCTGCCCACTG,7040
17,TCTGGCTTCCTGTCTTAATAGGGCTTTGTGGTGTGC,1080
18,GTTGAAATTGAGCTTCCGTTGGTGGTTAACCCTCTG,921
19,ACTCCTCCCGCTTCCGCTGCCGCAGCCGGTCGTAAC,1680
20,TCGGCGGATATGAAAAAAAGTCCGTGGTCACGTGCA,582
